# How the values were obtained:
# Assay in all cases: protein binding microarray; high values mean tight binding
# Details in all cases: dsDNA, one strand shown
# RELARELA (p65 homodimer) = RELARELA (p65 homodimer) (Homo sapiens, UniProt Q04206 1-307)
# p50p50 homodimer = p50p50 homodimer (Homo sapiens, UniProt P19838 7-356)
# p52p52 homodimer = target: T1, p52p52 homodimer (Homo sapiens, UniProt Q00653 4-332)
# T1 sequence: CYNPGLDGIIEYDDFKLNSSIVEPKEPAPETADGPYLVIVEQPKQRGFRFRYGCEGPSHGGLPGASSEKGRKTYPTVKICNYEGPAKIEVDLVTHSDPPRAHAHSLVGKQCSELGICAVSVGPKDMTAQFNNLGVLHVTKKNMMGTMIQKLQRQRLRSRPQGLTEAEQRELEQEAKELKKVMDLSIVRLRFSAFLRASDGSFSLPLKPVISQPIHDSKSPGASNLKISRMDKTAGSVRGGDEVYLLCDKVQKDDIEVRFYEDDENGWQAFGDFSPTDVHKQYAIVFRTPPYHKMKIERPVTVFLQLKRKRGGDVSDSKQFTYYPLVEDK
# [1] = target: RELA (p65) subunit of heterodimer;p50 subunit (Homo sapiens;Homo sapiens, UniProt Q04206;P19838 1-307;7-356)
# [2] = target: RELA (p65) subunit of heterodimer;p52 subunit (Homo sapiens;Homo sapiens, UniProt Q04206;Q00653 1-307;4-332)
# RELB subunit;p50 subunit = RELB subunit;p50 subunit (Homo sapiens;Homo sapiens, UniProt Q01201;P19838 120-401;7-356)
# RELB subunit;p52 subunit = target: T2, RELB subunit;p52 subunit (Homo sapiens;Homo sapiens, UniProt Q01201;Q00653 120-401;4-332)
# T2 sequence 1: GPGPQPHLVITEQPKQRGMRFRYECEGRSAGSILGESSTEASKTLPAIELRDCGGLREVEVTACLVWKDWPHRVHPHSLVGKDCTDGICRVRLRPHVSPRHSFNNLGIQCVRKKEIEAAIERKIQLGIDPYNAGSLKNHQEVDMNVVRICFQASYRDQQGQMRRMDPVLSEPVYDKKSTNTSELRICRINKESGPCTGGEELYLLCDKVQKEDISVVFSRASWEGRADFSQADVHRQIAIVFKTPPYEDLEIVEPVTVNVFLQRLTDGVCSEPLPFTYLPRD
# T2 sequence 2: T1 sequence
# [3] = target: C-Rel subunit;p50 subunit (Homo sapiens;Homo sapiens, UniProt Q04864;P19838 1-285;7-356)
# [4] = target: T3, C-Rel subunit;p52 subunit (Homo sapiens;Homo sapiens, UniProt Q04864;Q00653 1-285;4-332)
# T3 sequence 1: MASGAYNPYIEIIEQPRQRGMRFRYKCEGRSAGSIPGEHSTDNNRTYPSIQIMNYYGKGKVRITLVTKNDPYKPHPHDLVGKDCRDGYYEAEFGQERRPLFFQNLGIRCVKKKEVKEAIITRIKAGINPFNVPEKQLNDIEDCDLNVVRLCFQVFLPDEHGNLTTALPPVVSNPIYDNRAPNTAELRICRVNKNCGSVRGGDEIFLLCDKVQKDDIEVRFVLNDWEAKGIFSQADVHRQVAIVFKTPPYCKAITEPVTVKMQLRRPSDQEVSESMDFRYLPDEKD
# T3 sequence 2: T1 sequence
# Chain of RELA (p65) subunit of heterodimer;p50 subunit (Q04206 1-307, chain 1 of 2): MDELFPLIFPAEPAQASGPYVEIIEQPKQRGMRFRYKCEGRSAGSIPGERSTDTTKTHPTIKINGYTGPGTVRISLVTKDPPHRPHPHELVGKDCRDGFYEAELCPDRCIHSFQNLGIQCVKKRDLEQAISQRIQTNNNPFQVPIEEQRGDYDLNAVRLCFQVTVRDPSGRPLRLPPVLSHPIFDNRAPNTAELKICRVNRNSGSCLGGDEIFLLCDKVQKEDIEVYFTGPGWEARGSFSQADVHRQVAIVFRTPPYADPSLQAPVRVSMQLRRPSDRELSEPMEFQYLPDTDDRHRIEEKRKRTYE
# Chain of RELA (p65) subunit of heterodimer;p50 subunit (P19838 7-356, chain 2 of 2): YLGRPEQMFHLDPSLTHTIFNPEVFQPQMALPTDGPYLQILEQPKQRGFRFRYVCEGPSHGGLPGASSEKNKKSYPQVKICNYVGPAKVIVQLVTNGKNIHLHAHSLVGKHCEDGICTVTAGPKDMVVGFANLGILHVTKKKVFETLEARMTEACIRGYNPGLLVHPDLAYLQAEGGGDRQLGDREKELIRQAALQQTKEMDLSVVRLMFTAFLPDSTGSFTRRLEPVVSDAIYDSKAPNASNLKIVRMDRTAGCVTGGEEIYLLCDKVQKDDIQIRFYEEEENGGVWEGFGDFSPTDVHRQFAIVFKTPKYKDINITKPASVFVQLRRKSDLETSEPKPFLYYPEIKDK
# Chain of RELARELA (p65 homodimer) (Q04206 1-307): as the sequence (Q04206 1-307, chain 1 of 2) above
# Chain of p50p50 homodimer (P19838 7-356): as the sequence (P19838 7-356, chain 2 of 2) above
Sequence,binding signal (RELARELA (p65 homodimer)),binding signal (p50p50 homodimer),binding signal (p52p52 homodimer),binding signal [1],binding signal [2],binding signal (RELB subunit;p50 subunit),binding signal (RELB subunit;p52 subunit),binding signal [3],binding signal [4]
AAGAGCATCCT,-0.702 z-score,-1.75 z-score,-0.753 z-score,-1.09 z-score,-1.17 z-score,-1.16 z-score,-0.978 z-score,-1.52 z-score,-1.15 z-score
CGGGTTACCCT,0.242 z-score,-0.264 z-score,-0.0855 z-score,-0.112 z-score,-0.124 z-score,0.063 z-score,-0.22 z-score,-0.0809 z-score,-0.0258 z-score
AAGGTGTCCCT,-0.0449 z-score,0.811 z-score,0.895 z-score,0.784 z-score,0.967 z-score,1.01 z-score,1.5 z-score,0.63 z-score,0.562 z-score
AGAGAACTCCT,-0.542 z-score,-1.29 z-score,-0.694 z-score,-0.888 z-score,-1.06 z-score,-1.05 z-score,-0.943 z-score,-1.01 z-score,-0.762 z-score
AAGGGTTTCCC,2.18 z-score,0.668 z-score,1.31 z-score,1.15 z-score,1.43 z-score,0.696 z-score,1.17 z-score,1.07 z-score,1.57 z-score
CAATTCCCCCC,1.09 z-score,1.66 z-score,1.93 z-score,2.3 z-score,1.94 z-score,2.19 z-score,2.34 z-score,1.94 z-score,1.85 z-score
GGAGTCACCCT,-0.674 z-score,-0.676 z-score,-0.345 z-score,-0.224 z-score,-0.5 z-score,-0.378 z-score,-0.661 z-score,-0.396 z-score,-0.585 z-score
CAAGGAGCCCC,-0.885 z-score,0.241 z-score,-0.0311 z-score,-0.1 z-score,-0.176 z-score,0.0779 z-score,0.0984 z-score,0.121 z-score,-0.176 z-score
CGGAACACCCT,-0.222 z-score,-0.182 z-score,-0.238 z-score,-0.453 z-score,-0.316 z-score,-0.373 z-score,-0.287 z-score,-0.444 z-score,-0.317 z-score
AAAAGCGTCCC,0.0306 z-score,0.282 z-score,0.41 z-score,0.21 z-score,0.286 z-score,0.48 z-score,0.821 z-score,0.207 z-score,0.0784 z-score
GGATGAACCCT,-0.273 z-score,-1.25 z-score,-0.595 z-score,-0.588 z-score,-0.76 z-score,-0.936 z-score,-0.814 z-score,-1.23 z-score,-0.571 z-score
CAGTTCTCCCT,0.501 z-score,1.08 z-score,0.65 z-score,0.838 z-score,0.551 z-score,1.22 z-score,1.11 z-score,0.63 z-score,0.344 z-score
GAGAACTTCCT,0.439 z-score,-0.697 z-score,-0.718 z-score,-0.503 z-score,-0.731 z-score,-0.944 z-score,-0.781 z-score,-0.692 z-score,-0.645 z-score
CAATTACCCCT,0.378 z-score,1.06 z-score,0.863 z-score,0.727 z-score,1.01 z-score,0.941 z-score,1.38 z-score,0.652 z-score,0.899 z-score
GAATTCCTCCC,0.897 z-score,-0.0187 z-score,-0.00969 z-score,0.17 z-score,0.0178 z-score,-0.14 z-score,-0.0714 z-score,0.325 z-score,0.177 z-score
CGAATCGCCCT,-0.52 z-score,-1.41 z-score,-0.603 z-score,-0.694 z-score,-0.649 z-score,-0.752 z-score,-0.785 z-score,-0.785 z-score,-0.657 z-score
CGGGTCCTCCC,-0.107 z-score,-0.467 z-score,-0.154 z-score,-0.451 z-score,-0.038 z-score,-0.526 z-score,-0.335 z-score,-0.324 z-score,0.0736 z-score
CGAGGGCCCCC,-0.934 z-score,0.101 z-score,-0.0825 z-score,0.0405 z-score,-0.0107 z-score,0.199 z-score,0.202 z-score,-0.0359 z-score,0.137 z-score
AGAAAAGCCCC,1.13 z-score,0.938 z-score,2.07 z-score,1.57 z-score,1.76 z-score,1.77 z-score,1.57 z-score,0.96 z-score,1.65 z-score
GAATATATCCC,0.0475 z-score,-0.184 z-score,-0.107 z-score,-0.275 z-score,-0.268 z-score,-0.131 z-score,-0.295 z-score,-0.368 z-score,-0.351 z-score
CAGGGAGTCCT,0.0727 z-score,0.0337 z-score,-0.143 z-score,-0.336 z-score,-0.215 z-score,-0.201 z-score,-0.323 z-score,-0.383 z-score,-0.23 z-score
CGGTTTACCCC,0.939 z-score,0.564 z-score,0.746 z-score,0.807 z-score,1.01 z-score,0.667 z-score,1.16 z-score,1.04 z-score,1.04 z-score
CAATACATCCC,-0.0719 z-score,-0.836 z-score,-0.518 z-score,-0.774 z-score,-0.7 z-score,-0.646 z-score,-0.575 z-score,-0.971 z-score,-0.69 z-score
CAGAGACCCCC,-1.05 z-score,0.706 z-score,0.0929 z-score,0.407 z-score,0.302 z-score,0.373 z-score,0.502 z-score,0.323 z-score,0.174 z-score
GAGTGTACCCC,0.11 z-score,-0.176 z-score,-0.057 z-score,0.0359 z-score,0.0373 z-score,0.15 z-score,0.337 z-score,0.0895 z-score,0.24 z-score
CGAGAGCCCCT,-0.807 z-score,0.741 z-score,0.297 z-score,0.363 z-score,0.418 z-score,0.502 z-score,0.576 z-score,0.0988 z-score,0.379 z-score
AAATTGTCCCT,0.833 z-score,1.43 z-score,1.92 z-score,1.28 z-score,1.26 z-score,1.61 z-score,1.7 z-score,1.14 z-score,1.11 z-score
AAGTGTTCCCC,0.872 z-score,0.916 z-score,0.928 z-score,1.24 z-score,0.915 z-score,1.13 z-score,1.14 z-score,1.33 z-score,0.844 z-score
GAATTGTCCCC,1.03 z-score,1.37 z-score,1.34 z-score,1.38 z-score,1.18 z-score,1.38 z-score,1.61 z-score,1.27 z-score,0.963 z-score
GGGGTGATCCC,0.248 z-score,0.402 z-score,1.59 z-score,0.62 z-score,1.16 z-score,0.387 z-score,0.685 z-score,0.527 z-score,0.91 z-score

# From article PMC3218832
